Assay results from PubChem BioAssay AID1159580 (chemical genetic matrix, 2015).
Among all 5,500 compounds or so, about 2,000 (36%) were called active. Roughly 18% stayed inconclusive and do not appear here. No stated cut-off is given here; in the data, active means normalized growth mostly below about 0.91 (no sharp cut-off); inconclusive means no clear call, values can overlap the other calls; inactive means mostly above about 0.92. The list shows a part of the results.

Experiment: chemical genetic growth profiling, strain panel (AID 1159580);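 further: tested at 20 µM; growth read once vehicle control cultures reached saturation at 30 °C; 1 = growth at the plate median or of vehicle wells; lower values mean less growth of the strain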
Conditions: growth OD

Measured: normalized growth

CCC[C@H](N[C@@H](C)C(=O)N1[C@H](C(=O)O)C[C@@H]2CCCC[C@@H]21)C(=O)OCC
inactive: S. cerevisiae deletion strains, locus YJR075W, strain HOC1, hits give low values 1.02 | S. cerevisiae deletion strains, locus YKL009W, strain mrt4, hits give low values 1.02 | S. cerevisiae deletion strains, locus YKL068W, hits give low values 1.03 | S. cerevisiae deletion strains, locus YKL085W, strain MDH1 (second series), hits give low values 1.01 | S. cerevisiae deletion strains, locus YKL085W, strain MDH1, hits give low values 1.01 | S. cerevisiae deletion strains, locus YKL160W, strain elf1, hits give low values 1.02 | S. cerevisiae deletion strains, locus YKL190W, strain CNB1, hits give low values 1.02 | S. cerevisiae deletion strains, locus YKR001C, strain vps1, hits give low values 1.03 | S. cerevisiae deletion strains, locus YKR026C, strain gcn3, hits give low values 1.02 | S. cerevisiae deletion strains, locus YKR091W, strain srl3, hits give low values 1.02 | S. cerevisiae deletion strains, locus YLL001W, strain dnm1, hits give low values 1.02 | S. cerevisiae deletion strains, locus YLL026W, hits give low values 1.01 | S. cerevisiae deletion strains, locus YLL041C, strain sdh2, hits give low values 1.01 | S. cerevisiae deletion strains, locus YLR027C, strain aat2, hits give low values 1.01 | S. cerevisiae deletion strains, locus YLR039C, strain RIC1, hits give low values 1.03 | S. cerevisiae deletion strains, locus YLR058C, strain SHM2, hits give low values 1.01 | S. cerevisiae deletion strains, locus YLR102C, strain apc9, hits give low values 1.02 | S. cerevisiae deletion strains, locus YLR113W, strain HOG1, hits give low values 0.988 | S. cerevisiae deletion strains, locus YLR221C, strain rsa3, hits give low values 1.01 | S. cerevisiae deletion strains, locus YLR258W, strain gsy2, hits give low values 1.02 | S. cerevisiae deletion strains, locus YLR262C, strain YPT6 (second series), hits give low values 1.03 | S. cerevisiae deletion strains, locus YLR262C, strain YPT6, hits give low values 1.04 | S. cerevisiae deletion strains, locus YLR268W, strain sec22, hits give low values 1.02 | S. cerevisiae deletion strains, locus YLR320W, strain mms22, hits give low values 1.01 | S. cerevisiae deletion strains, locus YLR330W, strain CHS5, hits give low values 1.01 | S. cerevisiae deletion strains, locus YLR342W, strain FKS1 (second series), hits give low values 1.02 | S. cerevisiae deletion strains, locus YLR342W, strain FKS1, hits give low values 1.03 | S. cerevisiae deletion strains, locus YLR357W, strain rsc2, hits give low values 0.998 | S. cerevisiae deletion strains, locus YLR370C, strain arc18, hits give low values 1.01 | S. cerevisiae deletion strains, locus YLR371W, strain rom2, hits give low values 1.01 | S. cerevisiae deletion strains, locus YLR384C, strain iki3, hits give low values 1.01 | S. cerevisiae deletion strains, locus YLR418C, strain cdc73, hits give low values 1.01 | S. cerevisiae deletion strains, locus YML016C, strain PPZ1, hits give low values 1.01 | S. cerevisiae deletion strains, locus YML032C, strain rad52, hits give low values 1.02 | S. cerevisiae deletion strains, locus YML120C, strain ndi1, hits give low values 1.02 | S. cerevisiae deletion strains, locus YML124C, strain tub3, hits give low values 1.02 | S. cerevisiae deletion strains, locus YMR058W, strain fet3, hits give low values 1.02 | S. cerevisiae deletion strains, locus YMR078C, strain ctf18, hits give low values 1.03 | S. cerevisiae deletion strains, locus YMR125W, strain sto1, hits give low values 0.994 | S. cerevisiae deletion strains, locus YMR129W, hits give low values 1.02 | S. cerevisiae deletion strains, locus YMR205C, strain PFK2, hits give low values 1.02 | S. cerevisiae deletion strains, locus YMR223W, strain ubp8, hits give low values 1.03 | S. cerevisiae deletion strains, locus YMR231W, strain pep5, hits give low values 1.02 | S. cerevisiae deletion strains, locus YMR263W, strain SAP30, hits give low values 1.01 | S. cerevisiae deletion strains, locus YMR307W, strain GAS1, hits give low values 0.976 | S. cerevisiae deletion strains, locus YNL067W, strain RPL9B, hits give low values 1.01 | S. cerevisiae deletion strains, locus YNL071W, strain lat1, hits give low values 1.01 | S. cerevisiae deletion strains, locus YNL128W, strain TEP1, hits give low values 1.01 | S. cerevisiae deletion strains, locus YNL153C, strain GIM3, hits give low values 1 | S. cerevisiae deletion strains, locus YNL183C, strain NPR1, hits give low values 0.963 | S. cerevisiae deletion strains, locus YNL209W, strain ssb2, hits give low values 1.01 | S. cerevisiae deletion strains, locus YNL233W, strain BNI4, hits give low values 0.996 | S. cerevisiae deletion strains, locus YNL248C, strain rpa49, hits give low values 1.01 | S. cerevisiae deletion strains, locus YNL250W, strain rad50, hits give low values 1.02 | S. cerevisiae deletion strains, locus YNL271C, strain bni1, hits give low values 1.02 | S. cerevisiae deletion strains, locus YNL298W, strain CLA4, hits give low values 1.01 | S. cerevisiae deletion strains, locus YNL307C, strain MCK1, hits give low values 1.03 | S. cerevisiae deletion strains, locus YNL322C, strain KRE1 (second series), hits give low values 1.02 | S. cerevisiae deletion strains, locus YNL322C, strain KRE1, hits give low values 1.01 | S. cerevisiae deletion strains, locus YNR049C, strain mso1, hits give low values 1.02 | S. cerevisiae deletion strains, locus YNR052C, strain pop2, hits give low values 1.02 | S. cerevisiae deletion strains, locus YOL006C, strain TOP1, hits give low values 1.04 | S. cerevisiae deletion strains, locus YOL012C, strain htz1 0.981 | S. cerevisiae deletion strains, locus YOL147C, strain pex11, hits give low values 1.02 | S. cerevisiae deletion strains, locus YOR001W, strain rrp6, hits give low values 1.03 | S. cerevisiae deletion strains, locus YOR061W, strain CKA2, hits give low values 1.01 | S. cerevisiae deletion strains, locus YOR069W, strain VPS5, hits give low values 1 | S. cerevisiae deletion strains, locus YOR070C, strain gyp1, hits give low values 1.02 | S. cerevisiae deletion strains, locus YOR080W, strain dia2, hits give low values 1.03 | S. cerevisiae deletion strains, locus YOR083W, strain WHI5, hits give low values 1.02 | S. cerevisiae deletion strains, locus YOR106W, strain vam3, hits give low values 1.04 | S. cerevisiae deletion strains, locus YOR136W, strain idh2, hits give low values 1.02 | S. cerevisiae deletion strains, locus YOR144C, strain elg1, hits give low values 1.02 | S. cerevisiae deletion strains, locus YOR184W, strain ser1, hits give low values 1.03 | S. cerevisiae deletion strains, locus YOR231W, strain MKK1, hits give low values 0.999 | S. cerevisiae deletion strains, locus YOR265W, strain rbl2, hits give low values 1.01 | S. cerevisiae deletion strains, locus YOR270C, strain vph1, hits give low values 1.05 | S. cerevisiae deletion strains, locus YOR290C, strain snf2, hits give low values 1 | S. cerevisiae deletion strains, locus YOR316C, strain cot1, hits give low values 1.02 | S. cerevisiae deletion strains, locus YPL051W, strain arl3, hits give low values 1.02 | S. cerevisiae deletion strains, locus YPL055C, strain LGE1, hits give low values 1.01 | S. cerevisiae deletion strains, locus YPL078C, strain atp4, hits give low values 1.03 | S. cerevisiae deletion strains, locus YPL106C, strain sse1, hits give low values 1.02 | S. cerevisiae deletion strains, locus YPL240C, strain hsp82, hits give low values 1.02 | S. cerevisiae deletion strains, locus YPL241C, strain CIN2, hits give low values 1.03 | S. cerevisiae deletion strains, locus YPL256C, strain CLN2, hits give low values 1 | S. cerevisiae deletion strains, locus YPR119W, strain clb2, hits give low values 1.03 | S. cerevisiae deletion strains, locus YPR141C, strain kar3, hits give low values 1.02 | S. cerevisiae deletion strains, locus YPR163C, strain tif3, hits give low values 1.02 | S. cerevisiae deletion strains, locus YPR167C, strain met16, hits give low values 1.01 | S. cerevisiae deletion strains, strain wtn01, hits give low values 1.01 | S. cerevisiae strains, strain wild type, hits give low values 1.01
